Reference: PubChem BioAssay AID1851 (National Center for Advancing Translational Sciences (NCATS), 2009)
Where “and” joins values, the source holds several entries; their conditions need not be identical. Equal entries are not always repeated. The campaign covered roughly 16,000 compounds. About 5,700 (36%) were called active. Inconclusive results (about 24%) are left out. The call rests on the fitted dose curve; in most records, active means well fitted curve in the direction sought with a large enough effect; inconclusive means small, poorly fitted or top-dose-only effect, or effect the other way; inactive means no such curve, though single readings can be large or run the other way. The list shows a part of the results.
On the % scale 0 is the no-effect control and ±100 the full control effect.

What follows are compounds tested against Cytochrome P450 1A2 (Homo sapiens) (UniProt P05177) (assay: Cytochrome panel assay with activity outcomes). Details: recombinant CYP, pro-luciferin dealkylation, luminescence, p450-cyp1a2; series mostly up to 57.1 µM; activity, negative = inhibition: at the top concentration.
Chain of Cytochrome P450 1A2 (Homo sapiens) (P05177 whole entry, looked up): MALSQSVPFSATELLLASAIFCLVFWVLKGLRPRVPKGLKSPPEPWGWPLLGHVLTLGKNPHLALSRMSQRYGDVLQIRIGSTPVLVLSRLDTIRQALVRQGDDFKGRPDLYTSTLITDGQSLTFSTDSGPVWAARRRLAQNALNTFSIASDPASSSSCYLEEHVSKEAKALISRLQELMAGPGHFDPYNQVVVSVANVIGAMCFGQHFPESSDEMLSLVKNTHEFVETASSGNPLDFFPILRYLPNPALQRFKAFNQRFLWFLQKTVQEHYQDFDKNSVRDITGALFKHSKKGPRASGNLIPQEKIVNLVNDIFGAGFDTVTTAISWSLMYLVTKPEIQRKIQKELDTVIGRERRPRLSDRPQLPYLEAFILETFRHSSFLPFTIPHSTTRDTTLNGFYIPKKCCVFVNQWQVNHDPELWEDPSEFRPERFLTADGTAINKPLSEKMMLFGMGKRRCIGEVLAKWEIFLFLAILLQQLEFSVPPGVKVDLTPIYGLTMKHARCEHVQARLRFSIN
`Cc1ccc(Cn2cccc(NC(=O)NCc3ccccc3)c2=O)cc1` was tested, and the “activity, negative = inhibition” value was -1.87% (inactive). With `C=CCN1C(=CCO)[C@H]2C[C@H]3[C@@H]1CC[C@@]31c3ccccc3N3C=C4[C@@H]5N(/C=C/2[C@H]31)c1ccccc1[C@]51CC[C@H]2[C@H]1C[C@@H]4/C(=C/CO)N2CC=C` the “activity, negative = inhibition” value was -3.83% [at 25.6 µM] (inactive). In the case of `CC(=O)NN1C(=O)c2ccc(Oc3ccc([N+](=O)[O-])cc3)cc2C1=O`, the “activity, negative = inhibition” value is reported as 9.51% (inactive). With `CN(CC(=O)N1CCN(c2ccccc2)CC1)S(=O)(=O)c1cnc[nH]1` the “activity, negative = inhibition” value was -17.9% (inactive). For `O=C(NNc1cccc(Cl)n1)Nc1ccccc1Cl`, the AC50 was 2.51 µM (active). `CO[C@H]1COC(=O)C/C=C\[C@@H](C)COC(=O)[C@H]2CCCN2C(=O)C/C=C\[C@H]1C` was tested, and the activity, negative = inhibition was 4.01% [at 11.4 µM] (inactive). In the case of `Cc1ccc(SCc2nnc(NC(=O)c3ccccc3)s2)cc1`, the “activity, negative = inhibition” value is reported as -7.04% (inactive). `CCSC(N)=Nc1ccc(C(F)(F)F)cc1` was tested, and the AC50 was 2.51 µM (active). `COCCNC(=O)COC(=O)/C=C/c1cnc2ccccc2n1` was tested, and the AC50 was 7.08 µM (active). In the case of `C/C(=N\NC(=O)c1cccc(Br)c1)c1ccc(Br)cc1`, the AC50 is reported as 0.282 µM (active). `Cc1nn(C(=O)c2ccco2)c(C)c1Sc1ccc(Br)cc1` was tested, and the AC50 was 14.1 µM (active). `Cc1ccccc1-c1ccc2ncnc(N3CCNCC3)c2c1` was tested, and the AC50 was 3.16 µM (active). In the case of `Cc1ccc(S(=O)(=O)N[C@H]2COC(=O)CC=C[C@@H](C)[C@H]3C=C[C@H](O)[C@@H](COC(=O)CC=C[C@H]2C)O3)cc1`, the activity, negative = inhibition is reported as -8.39% [at 11.4 µM] (inactive) and -5.02% [at 11.4 µM] (inactive). For `CO[C@H]1COC(=O)[C@@H](C)COC(=O)[C@@H](COCc2ccccc2)NC(=O)C/C=C\[C@H]1C`, the activity, negative = inhibition was 3.03% [at 11.4 µM] (inactive). In the case of `CC1CCN(CCCn2c(=S)[nH]c3ccc(N4CCOCC4)cc3c2=O)CC1`, the “activity, negative = inhibition” value is reported as -26.7% (inactive). In the case of `C[C@@H](C(=O)Nc1ccc2ccccc2c1)[C@@H]1C[C@@]1(C)[C@@H](NC(=O)Oc1ccc(F)cc1)c1ccccc1`, the “activity, negative = inhibition” value is reported as -19.8% (inactive). `O=C(O)c1cc(N=Cc2ccccc2O)cc(C(=O)O)c1` was tested, and the activity, negative = inhibition was -12.6% [at 11.4 µM] (inactive). `NCCNS(=O)(=O)c1ccc(N)cc1` was tested, and the activity, negative = inhibition was -3.44% [at 11.4 µM] (inactive). In the case of `O=C(CSCc1cccc(Cl)c1)NCc1ccc2c(c1)OCO2`, the AC50 is reported as 3.16 µM (active). `COc1ccc2nc3c(c([Si](C)(C)C(C)(C)C)c2c1)Cn1c-3cccc1=O` was tested, and the AC50 was 0.794 µM (active). With `COc1ccc(CNc2ccnc(-c3cccc(NS(C)(=O)=O)c3)n2)c(OC)c1` the AC50 was 15.8 µM (active). With `Cc1cc(C)c(C#N)c(SCC(=O)c2ccc(Cl)cc2Cl)n1` the AC50 was 2.24 µM (active). `O=C(O)/C(=C\c1ccccc1)c1ccccc1` was tested, and the activity, negative = inhibition was -20.8% [at 11.4 µM] (inactive). For `CCCN(/C=N/c1sc2c(c1C#N)CCCCC2)CCC`, the AC50 was 14.1 µM (active). In the case of `COc1ccccc1NC(=O)C(C/C=C(\C)Cl)C(C)=O` (stereo unspecified), the AC50 is reported as 12.6 µM (active). `CCOCC(=O)Nc1cc(C(=O)Nc2cccc(C)c2C)ccc1Cl` was tested, and the AC50 was 5.01 µM (active). With `O=C(c1ccc2ncsc2c1)N1CCN(c2ccc(O)cc2)CC1` the “activity, negative = inhibition” value was -16.1% (inactive). For `COc1ccccc1CNc1cc(-c2ccccc2C)ncn1`, the AC50 was 5.01 µM (active). With `COc1cccc(-c2ccc3ncnc(NCc4cnc(C)cn4)c3c2)c1` the AC50 was 2.51 µM (active). With `COc1ccc(-n2c(CNc3ccc(C)cc3)nnc2SCC(=O)Nc2nc(-c3ccccc3)cs2)cc1` the “activity, negative = inhibition” value was -23.7% (inactive). `COc1cc(/C=N/NC(=O)c2ccncc2)ccc1OC(=O)c1ccc([N+](=O)[O-])cc1` was tested, and the AC50 was “inactive”. In the case of `COc1ccc(CNc2ncnc3ccc(-c4ccccc4C#N)cc23)c(OC)c1`, the AC50 is reported as 6.31 µM (active). With `CN(C)c1ncc2nc(-c3ccc(Cl)cc3)c(=O)n(Cc3cccs3)c2n1` the AC50 was 1.58 µM (active). With `COc1cccc(C2=NOC(C(=O)Nc3ccc(OC)c(OC)c3)C2)c1` (stereo unspecified) the AC50 was 10 µM (active). In the case of `Cc1cnc(CNc2ncnc3ccc(-c4ccc(N(C)C)cc4)cc23)cn1`, the AC50 is reported as 1 µM (active). With `Cc1noc(C)c1C(=O)N1CCC[C@@]2(CCN(C(=O)Nc3cccc(F)c3)C2)C1` the “activity, negative = inhibition” value was -14.5% (inactive). With `CCc1c(O)c2c(c(O)c1C(C)=O)C(=O)c1c(cc(O)c(C(=O)O)c1C(=O)O)C2=O` the activity, negative = inhibition was -33.1% [at 11.4 µM] (inactive). With `Oc1ccccc1CNCc1ccccc1O` the activity, negative = inhibition was -17.8% [at 11.4 µM] (inactive). For `COc1ccc(/C=C(/NC(C)=O)C(=O)O)cc1`, the “activity, negative = inhibition” value was -26.8% (inactive). `O=c1c(-c2ccc(F)cc2)nc2cnc(N3CCNCC3)nc2n1Cc1cccs1` was tested, and the AC50 was 10 µM (active). `C=CCN1CCN(c2nc3ccccc3nc2C#N)CC1` was tested, and the AC50 was 0.1 µM (active). `Clc1cccc(CSc2nnc(-c3sccc3-n3cccc3)o2)c1` was tested, and the AC50 was 2.51 µM (active). `CN(C)S(=O)(=O)c1ccc(NC(=O)COC(=O)c2ccccn2)cc1` was tested, and the “activity, negative = inhibition” value was -11.8% (inactive). In the case of `O=C(O)c1cc(-c2ccc(-c3ccc(-c4cc(C(=O)O)c5cc(Cl)ccc5n4)cc3)cc2)nc2ccc(Cl)cc12`, the activity, negative = inhibition is reported as -18.1% [at 2.29 µM] (inactive). For `COC(=O)c1cccc(NC(=O)Nc2ccc(Cl)c(Cl)c2)c1`, the AC50 was 8.91 µM (active). `O=c1ccnc(SCc2ccc(Cl)cc2)[nH]1` was tested, and the “activity, negative = inhibition” value was -17.6% [at 11.4 µM] (inactive). In the case of `CC(=O)OC[C@H]1O[C@@H](O/N=C(\C)CCN2CCCc3nc(C)c(C)cc32)[C@H](OC(C)=O)[C@@H](OC(C)=O)[C@H]1OC(C)=O`, the activity, negative = inhibition is reported as 0.931% [at 11.4 µM] (inactive). With `CCCSc1nc(SCC(=O)NCc2ccccc2)c2c3c(sc2n1)COC(C)(CC)C3` (stereo unspecified) the “activity, negative = inhibition” value was -24.1% (inactive). `Cc1ccc(NC(=O)c2ccc(CSc3nnc(-c4ccncc4)n3C)cc2)cc1` was tested, and the “activity, negative = inhibition” value was 7.07% (inactive). For `O=C(O/N=C\c1ccc(N2CCCCC2)c([N+](=O)[O-])c1)c1c(F)cccc1F`, the AC50 was 0.708 µM (active). `Cc1ccc(SCc2ccc(C(=O)Nc3cc([N+](=O)[O-])ccc3C)cc2)cc1` was tested, and the “activity, negative = inhibition” value was -14.8% (inactive). For `CCOC(=O)c1c(NC(C)=O)sc2c(OC)cccc12`, the AC50 was 0.316 µM (active). In the case of `CCSC[C@@H](N)C(=O)O`, the “activity, negative = inhibition” value is reported as -1.61% [at 2.29 µM] (inactive). With `CC(=O)COc1ccc2c(C)c(C)c(=O)oc2c1` the AC50 was 1 µM (active). `COc1cccc(C2C3(C#N)C(N)=NC(OC)(OC)C23C#N)c1` (stereo unspecified) was tested, and the “activity, negative = inhibition” value was -22.7% (inactive). In the case of `COc1ccccc1CCn1c(=O)c(-c2cccc(F)c2)nc2cncnc21`, the AC50 is reported as 1.58 µM (active). For `Cc1nn(S(=O)(=O)c2cccs2)c(C)c1Sc1ccc([N+](=O)[O-])cc1`, the “activity, negative = inhibition” value was -14.2% (inactive). For `Cn1cnc([N+](=O)[O-])c1SCC(=O)O`, the activity, negative = inhibition was -9.68% [at 11.4 µM] (inactive). With `Cc1cccc(-c2nsc(SCC(=O)Nc3nccs3)n2)c1` the AC50 was 0.251 µM (active). For `CN(C)CCn1c(=O)n(Cc2ccco2)c(=O)c2c3c(sc21)CCCCC3`, the AC50 was 2.24 µM (active). With `C=CC(=O)NC(C)(C)Cc1ccccc1` the “activity, negative = inhibition” value was -14.6% (inactive).
